The values that follow come from PMC7862700, “An all-to-all approach to the identification of sequence-specific readers for epigenetic DNA modifications on cytosine”.

Common to all, as to test: DAPPL (digital affinity profiling via proximity ligation, sequencing); 10 mM Tris-HCl pH 7.5, 50 mM NaCl, 1 mM DTT, 4% glycerol, room temperature, 30 min; GST-TFs on glutathione beads, 16-mer random dsDNA library, 0.1% formaldehyde crosslink after washing; high values mean tight binding
One assay concerns the target T1, FEV (Homo sapiens, UniProt Q99581 1-238).
T1 sequence: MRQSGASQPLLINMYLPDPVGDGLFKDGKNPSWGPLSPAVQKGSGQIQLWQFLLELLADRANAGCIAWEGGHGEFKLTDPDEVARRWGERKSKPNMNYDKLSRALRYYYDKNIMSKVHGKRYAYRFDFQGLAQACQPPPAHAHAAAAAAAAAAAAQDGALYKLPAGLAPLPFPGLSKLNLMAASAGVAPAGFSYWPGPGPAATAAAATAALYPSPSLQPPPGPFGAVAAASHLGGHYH
Conditions: protein: recombinant; tags: N-terminal GST; dsDNA, one strand shown. In outline: (§1)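 Binding signal is defined as a hexamer's read frequency for one factor over its frequency for the tag-only sample. To obtain reads, GST-fused human transcription factors were expressed in yeast, captured on glutathione beads, barcoded with DNA and pooled with that sample. Pools met 200 nmole of a 16-mer random double-stranded DNA library in Tris/NaCl/DTT/glycerol buffer for 30 min at room temperature before washing, 0.1% formaldehyde crosslinking, proximity ligation (BsaI/T4 ligase, 1 h, 37 °C), PCR and Illumina NextSeq500 sequencing.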

Another assay deals with ETV5 (Homo sapiens, UniProt P41161 1-510). As to conditions: protein: recombinant; tags: N-terminal GST; dsDNA, one strand shown. In outline: as §1
The next assay addresses HSF1 (Homo sapiens, UniProt Q00613 1-529). As to conditions: protein: recombinant; tags: N-terminal GST; chain copies: 3; dsDNA, one strand shown. The essentials:
as §1

The target in another assay is T2, SPIC (Homo sapiens, UniProt Q8N5J4 1-248).
T2 sequence: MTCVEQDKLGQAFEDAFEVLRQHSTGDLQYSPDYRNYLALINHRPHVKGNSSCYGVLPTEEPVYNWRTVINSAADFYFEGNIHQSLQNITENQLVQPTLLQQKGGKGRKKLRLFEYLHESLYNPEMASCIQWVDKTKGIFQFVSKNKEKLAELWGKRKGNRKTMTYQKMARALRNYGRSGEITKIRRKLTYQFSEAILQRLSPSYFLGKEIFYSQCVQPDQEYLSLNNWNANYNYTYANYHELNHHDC
Conditions: protein: recombinant; tags: N-terminal GST; dsDNA, one strand shown. In outline:
as §1

A further assay concerns the target ELF4 (Homo sapiens, UniProt Q99607 1-663). Conditions: protein: recombinant; tags: N-terminal GST; dsDNA, one strand shown. In outline:
as §1

The target in the next assay is T3, ELK4 (Homo sapiens, UniProt P28324-2 1-405).
T3 sequence: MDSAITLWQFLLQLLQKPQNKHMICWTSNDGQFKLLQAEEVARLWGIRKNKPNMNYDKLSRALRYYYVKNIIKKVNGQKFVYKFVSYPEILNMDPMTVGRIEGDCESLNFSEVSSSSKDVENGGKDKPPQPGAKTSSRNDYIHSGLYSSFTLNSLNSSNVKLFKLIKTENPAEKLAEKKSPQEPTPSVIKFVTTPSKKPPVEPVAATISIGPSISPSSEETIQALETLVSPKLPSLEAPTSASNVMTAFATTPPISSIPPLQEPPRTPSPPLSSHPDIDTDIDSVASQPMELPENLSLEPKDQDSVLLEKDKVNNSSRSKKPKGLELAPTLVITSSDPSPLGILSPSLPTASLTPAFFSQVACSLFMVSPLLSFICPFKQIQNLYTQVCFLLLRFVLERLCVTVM
Conditions: protein: recombinant; tags: N-terminal GST; dsDNA, one strand shown. The essentials:
as §1

Another assay has as its target T4, ETV2 (Homo sapiens, UniProt O00321 1-342).
T4 sequence: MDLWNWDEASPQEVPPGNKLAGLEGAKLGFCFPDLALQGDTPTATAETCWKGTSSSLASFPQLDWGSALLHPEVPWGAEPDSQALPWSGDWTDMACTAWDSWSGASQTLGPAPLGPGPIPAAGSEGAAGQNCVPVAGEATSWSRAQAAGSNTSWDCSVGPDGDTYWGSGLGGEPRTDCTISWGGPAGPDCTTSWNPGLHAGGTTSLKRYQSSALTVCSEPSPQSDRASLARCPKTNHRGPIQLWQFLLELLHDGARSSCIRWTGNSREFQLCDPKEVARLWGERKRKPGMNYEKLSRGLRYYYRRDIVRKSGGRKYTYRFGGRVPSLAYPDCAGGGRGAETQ
As to conditions: protein: recombinant; tags: N-terminal GST; dsDNA, one strand shown. The essentials:
as §1

Another assay concerns the target T5, ELF3 (Homo sapiens, UniProt P78545 1-371).
T5 sequence: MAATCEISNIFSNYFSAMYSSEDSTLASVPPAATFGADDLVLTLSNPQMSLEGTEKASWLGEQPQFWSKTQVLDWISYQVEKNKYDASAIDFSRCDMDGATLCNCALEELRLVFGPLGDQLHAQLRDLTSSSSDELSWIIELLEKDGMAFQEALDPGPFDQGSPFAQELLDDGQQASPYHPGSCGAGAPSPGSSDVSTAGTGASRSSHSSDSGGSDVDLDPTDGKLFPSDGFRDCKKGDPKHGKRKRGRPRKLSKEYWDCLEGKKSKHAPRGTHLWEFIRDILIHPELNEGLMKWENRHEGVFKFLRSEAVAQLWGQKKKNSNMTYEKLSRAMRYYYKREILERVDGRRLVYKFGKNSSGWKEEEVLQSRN
As to conditions: protein: recombinant; tags: N-terminal GST; dsDNA, one strand shown. In outline:
as §1

In another assay the target is CRX (Homo sapiens, UniProt O43186 1-299). As to conditions: protein: recombinant; tags: N-terminal GST; dsDNA, one strand shown. The essentials:
as §1

A further assay has as its target ETV1 (Homo sapiens, UniProt P50549 1-477). As to conditions: protein: recombinant; tags: N-terminal GST; dsDNA, one strand shown. In outline: as §1
The target of the next assay is T6, ERF (Homo sapiens, UniProt P50548 1-548).
T6 sequence: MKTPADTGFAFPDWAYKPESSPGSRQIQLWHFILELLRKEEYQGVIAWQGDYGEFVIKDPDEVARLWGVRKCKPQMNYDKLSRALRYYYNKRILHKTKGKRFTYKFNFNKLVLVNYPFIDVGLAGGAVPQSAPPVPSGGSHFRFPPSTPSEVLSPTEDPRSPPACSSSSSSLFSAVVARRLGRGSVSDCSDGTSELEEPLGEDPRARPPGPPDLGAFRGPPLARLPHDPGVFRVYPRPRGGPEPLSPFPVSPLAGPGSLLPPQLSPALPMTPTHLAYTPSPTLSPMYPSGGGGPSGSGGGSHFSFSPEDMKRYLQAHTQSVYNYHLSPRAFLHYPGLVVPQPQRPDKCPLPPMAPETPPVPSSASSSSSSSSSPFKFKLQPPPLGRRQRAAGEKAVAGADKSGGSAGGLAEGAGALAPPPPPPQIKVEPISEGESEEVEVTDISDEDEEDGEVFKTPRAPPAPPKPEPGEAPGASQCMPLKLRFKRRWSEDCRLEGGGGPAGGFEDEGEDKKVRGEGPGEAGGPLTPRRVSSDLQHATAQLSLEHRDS
Conditions: protein: recombinant; tags: N-terminal GST; dsDNA, one strand shown. In outline:
as §1

Another assay deals with T7, ETV3L (Homo sapiens, UniProt Q6ZN32 1-361).
T7 sequence: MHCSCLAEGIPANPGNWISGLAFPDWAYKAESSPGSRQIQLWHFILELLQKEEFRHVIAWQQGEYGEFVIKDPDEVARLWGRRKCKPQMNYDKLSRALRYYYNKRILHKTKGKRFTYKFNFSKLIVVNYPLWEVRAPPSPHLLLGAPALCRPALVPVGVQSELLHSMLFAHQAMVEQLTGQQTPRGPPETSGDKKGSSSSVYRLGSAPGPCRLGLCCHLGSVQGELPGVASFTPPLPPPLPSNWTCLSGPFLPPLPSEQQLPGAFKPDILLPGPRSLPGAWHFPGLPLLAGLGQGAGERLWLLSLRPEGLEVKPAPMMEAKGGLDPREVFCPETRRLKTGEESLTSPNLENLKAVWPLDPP
As to conditions: protein: recombinant; tags: N-terminal GST; dsDNA, one strand shown. The essentials:
as §1

The target of the next assay is T8, ETS2 (Homo sapiens, UniProt P15036 1-469).
T8 sequence: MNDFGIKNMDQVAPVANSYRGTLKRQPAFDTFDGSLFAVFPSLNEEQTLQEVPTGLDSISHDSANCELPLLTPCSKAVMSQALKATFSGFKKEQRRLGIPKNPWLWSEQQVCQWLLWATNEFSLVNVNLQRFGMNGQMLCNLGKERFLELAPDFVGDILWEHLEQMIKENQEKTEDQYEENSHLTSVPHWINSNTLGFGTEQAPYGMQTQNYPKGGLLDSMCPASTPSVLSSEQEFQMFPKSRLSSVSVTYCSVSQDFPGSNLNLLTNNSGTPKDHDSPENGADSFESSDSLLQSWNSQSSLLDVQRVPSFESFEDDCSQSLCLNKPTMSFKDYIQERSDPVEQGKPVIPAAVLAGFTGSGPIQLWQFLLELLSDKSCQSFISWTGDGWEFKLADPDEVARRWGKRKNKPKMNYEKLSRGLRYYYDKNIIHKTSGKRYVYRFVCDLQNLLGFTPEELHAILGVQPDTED
As to conditions: protein: recombinant; tags: N-terminal GST; dsDNA, one strand shown. The essentials:
as §1

The next assay deals with T9, SPDEF (Homo sapiens, UniProt O95238 1-335).
T9 sequence: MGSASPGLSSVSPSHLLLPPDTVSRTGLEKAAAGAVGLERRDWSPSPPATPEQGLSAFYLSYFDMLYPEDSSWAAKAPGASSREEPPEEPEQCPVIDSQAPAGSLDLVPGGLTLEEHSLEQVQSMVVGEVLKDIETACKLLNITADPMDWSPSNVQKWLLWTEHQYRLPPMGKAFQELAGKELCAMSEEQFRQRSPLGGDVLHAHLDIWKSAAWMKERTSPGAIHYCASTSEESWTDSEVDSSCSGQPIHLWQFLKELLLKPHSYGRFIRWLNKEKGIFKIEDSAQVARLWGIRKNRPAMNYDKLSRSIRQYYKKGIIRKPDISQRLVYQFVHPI
As to conditions: protein: recombinant; tags: N-terminal GST; dsDNA, one strand shown. The essentials: as §1

In another assay the target is T10, ETV7 (Homo sapiens, UniProt Q9Y603 1-341).
T10 sequence: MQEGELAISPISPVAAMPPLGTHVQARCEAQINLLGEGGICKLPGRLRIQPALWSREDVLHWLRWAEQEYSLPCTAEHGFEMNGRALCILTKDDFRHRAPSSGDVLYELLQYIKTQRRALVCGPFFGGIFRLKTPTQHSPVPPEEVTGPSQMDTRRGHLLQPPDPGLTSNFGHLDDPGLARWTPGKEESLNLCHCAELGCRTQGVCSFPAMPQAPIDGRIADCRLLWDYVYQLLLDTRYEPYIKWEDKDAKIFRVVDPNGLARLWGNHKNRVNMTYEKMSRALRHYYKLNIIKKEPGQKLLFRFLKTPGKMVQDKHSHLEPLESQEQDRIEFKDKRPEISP
As to conditions: protein: recombinant; tags: N-terminal GST; dsDNA, one strand shown. The essentials:
as §1

A further assay concerns the target T11, ELF5 (Homo sapiens, UniProt Q9UKW6-2 1-255).
T11 sequence: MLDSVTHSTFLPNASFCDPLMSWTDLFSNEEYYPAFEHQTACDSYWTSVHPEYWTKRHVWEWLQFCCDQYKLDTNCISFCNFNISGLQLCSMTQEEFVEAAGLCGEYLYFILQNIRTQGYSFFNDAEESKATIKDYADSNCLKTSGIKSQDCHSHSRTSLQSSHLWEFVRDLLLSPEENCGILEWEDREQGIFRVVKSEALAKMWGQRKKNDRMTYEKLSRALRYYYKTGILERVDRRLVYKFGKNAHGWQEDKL
As to conditions: protein: recombinant; tags: N-terminal GST; dsDNA, one strand shown. The essentials: as §1

For another assay, the target named is T12, ETV3 (Homo sapiens, UniProt P41162-2 1-143).
T12 sequence: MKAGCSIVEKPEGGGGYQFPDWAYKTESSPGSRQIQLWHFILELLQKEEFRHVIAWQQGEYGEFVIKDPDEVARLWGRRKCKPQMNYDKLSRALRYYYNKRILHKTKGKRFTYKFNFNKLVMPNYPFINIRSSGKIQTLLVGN
As to conditions: protein: recombinant; tags: N-terminal GST; dsDNA, one strand shown. The essentials: as §1

The target of another assay is ETV6 (Homo sapiens, UniProt P41212 1-452). Conditions: protein: recombinant; tags: N-terminal GST; dsDNA, one strand shown. The essentials:
as §1

Sequence of ETV6 (P41212 whole entry): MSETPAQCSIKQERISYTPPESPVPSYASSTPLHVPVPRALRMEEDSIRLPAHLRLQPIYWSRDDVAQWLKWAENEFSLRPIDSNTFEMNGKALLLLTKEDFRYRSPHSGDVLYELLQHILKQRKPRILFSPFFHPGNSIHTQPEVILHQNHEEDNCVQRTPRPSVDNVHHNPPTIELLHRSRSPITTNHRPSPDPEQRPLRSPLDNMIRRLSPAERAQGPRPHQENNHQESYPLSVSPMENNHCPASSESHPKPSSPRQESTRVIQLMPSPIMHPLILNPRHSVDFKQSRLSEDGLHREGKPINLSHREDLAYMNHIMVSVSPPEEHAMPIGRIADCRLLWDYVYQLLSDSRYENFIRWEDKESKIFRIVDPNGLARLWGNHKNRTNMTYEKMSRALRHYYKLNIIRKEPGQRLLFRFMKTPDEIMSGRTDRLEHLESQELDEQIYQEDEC
Sequence of ELF4 (Q99607 whole entry): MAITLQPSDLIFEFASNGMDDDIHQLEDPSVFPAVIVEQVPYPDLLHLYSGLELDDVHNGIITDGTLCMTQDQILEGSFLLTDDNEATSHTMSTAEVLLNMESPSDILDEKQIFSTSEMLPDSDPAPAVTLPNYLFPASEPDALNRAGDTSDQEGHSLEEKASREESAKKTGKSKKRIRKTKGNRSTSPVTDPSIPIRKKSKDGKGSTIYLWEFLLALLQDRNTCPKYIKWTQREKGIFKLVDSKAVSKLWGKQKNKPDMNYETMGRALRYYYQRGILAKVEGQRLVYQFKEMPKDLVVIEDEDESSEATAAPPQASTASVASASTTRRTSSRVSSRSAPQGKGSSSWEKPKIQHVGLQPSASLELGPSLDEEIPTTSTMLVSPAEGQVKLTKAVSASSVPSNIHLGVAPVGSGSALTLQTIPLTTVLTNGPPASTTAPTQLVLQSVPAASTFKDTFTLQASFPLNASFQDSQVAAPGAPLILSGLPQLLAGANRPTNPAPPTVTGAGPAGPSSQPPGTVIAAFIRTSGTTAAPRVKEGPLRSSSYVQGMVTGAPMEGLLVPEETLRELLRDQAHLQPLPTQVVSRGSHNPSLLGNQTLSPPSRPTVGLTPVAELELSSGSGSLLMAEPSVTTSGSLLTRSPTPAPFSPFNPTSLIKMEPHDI
Sequence of ETV5 (P41161 whole entry): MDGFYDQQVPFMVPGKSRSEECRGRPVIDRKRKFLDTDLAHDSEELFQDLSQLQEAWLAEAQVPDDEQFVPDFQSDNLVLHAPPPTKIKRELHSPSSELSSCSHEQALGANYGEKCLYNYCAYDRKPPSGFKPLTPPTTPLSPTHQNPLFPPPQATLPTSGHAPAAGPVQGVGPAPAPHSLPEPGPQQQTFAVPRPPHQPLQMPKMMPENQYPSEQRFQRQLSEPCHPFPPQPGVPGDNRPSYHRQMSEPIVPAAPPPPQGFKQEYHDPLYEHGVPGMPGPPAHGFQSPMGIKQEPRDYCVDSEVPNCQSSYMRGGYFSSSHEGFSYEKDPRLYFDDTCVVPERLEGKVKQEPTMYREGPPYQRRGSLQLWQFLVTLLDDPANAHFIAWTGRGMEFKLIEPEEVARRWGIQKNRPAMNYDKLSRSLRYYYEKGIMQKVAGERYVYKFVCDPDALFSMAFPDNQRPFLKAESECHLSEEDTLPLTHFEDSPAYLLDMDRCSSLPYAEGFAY
Sequence of CRX (O43186 whole entry): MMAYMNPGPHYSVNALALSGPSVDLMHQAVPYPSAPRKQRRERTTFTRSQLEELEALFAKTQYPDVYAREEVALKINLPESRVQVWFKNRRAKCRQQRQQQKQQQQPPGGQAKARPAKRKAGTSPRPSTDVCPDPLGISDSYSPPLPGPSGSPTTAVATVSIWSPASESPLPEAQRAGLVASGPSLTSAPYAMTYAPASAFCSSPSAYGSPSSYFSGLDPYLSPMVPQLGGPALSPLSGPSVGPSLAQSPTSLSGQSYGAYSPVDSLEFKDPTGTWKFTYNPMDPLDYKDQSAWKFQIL
Sequence of HSF1 (Q00613 whole entry): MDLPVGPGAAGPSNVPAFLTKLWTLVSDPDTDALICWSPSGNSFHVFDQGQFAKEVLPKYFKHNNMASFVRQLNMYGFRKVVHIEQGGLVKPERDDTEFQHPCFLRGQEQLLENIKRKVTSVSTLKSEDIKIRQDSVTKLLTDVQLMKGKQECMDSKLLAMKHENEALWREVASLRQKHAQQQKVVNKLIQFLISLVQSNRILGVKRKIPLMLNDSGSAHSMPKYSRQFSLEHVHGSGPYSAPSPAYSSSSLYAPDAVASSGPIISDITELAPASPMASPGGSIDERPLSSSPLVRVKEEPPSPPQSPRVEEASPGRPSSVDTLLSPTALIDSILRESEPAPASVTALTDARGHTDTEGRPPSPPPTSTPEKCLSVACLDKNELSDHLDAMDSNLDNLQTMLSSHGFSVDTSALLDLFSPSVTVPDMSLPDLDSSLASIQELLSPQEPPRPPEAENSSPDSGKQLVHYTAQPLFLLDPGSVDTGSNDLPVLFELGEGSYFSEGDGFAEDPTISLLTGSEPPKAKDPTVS
Sequence of ETV1 (P50549 whole entry): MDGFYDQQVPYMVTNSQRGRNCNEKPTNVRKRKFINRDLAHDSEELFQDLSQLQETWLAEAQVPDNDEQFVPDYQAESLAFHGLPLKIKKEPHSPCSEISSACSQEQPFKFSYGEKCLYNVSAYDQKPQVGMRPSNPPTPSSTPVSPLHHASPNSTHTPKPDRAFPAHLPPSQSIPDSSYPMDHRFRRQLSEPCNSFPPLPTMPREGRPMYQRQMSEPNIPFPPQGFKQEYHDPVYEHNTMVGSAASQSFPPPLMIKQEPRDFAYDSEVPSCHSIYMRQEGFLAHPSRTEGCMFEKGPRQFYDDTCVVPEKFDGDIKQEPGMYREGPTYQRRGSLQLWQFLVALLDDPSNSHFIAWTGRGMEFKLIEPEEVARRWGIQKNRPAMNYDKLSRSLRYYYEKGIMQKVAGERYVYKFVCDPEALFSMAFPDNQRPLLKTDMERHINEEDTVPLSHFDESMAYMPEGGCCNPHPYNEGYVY

Turning to TTTACA, the binding signal with FEV is 1.2 fold enrichment (6-mer frequency, TF over GST control); with ETV5 it was 1.19 fold enrichment (6-mer frequency, TF over GST control); with HSF1, 1.32 fold enrichment (6-mer frequency, TF over GST control); in the assay with SPIC, 1.19 fold enrichment (6-mer frequency, TF over GST control); in the assay with ELF4, 1.26 fold enrichment (6-mer frequency, TF over GST control); with ELK4, 1.32 fold enrichment (6-mer frequency, TF over GST control). For the same sequence, the binding signal is 1.26 fold enrichment (6-mer frequency, TF over GST control) in the assay with ETV2; 1.4 fold enrichment (6-mer frequency, TF over GST control) in the assay with ELF3; 1.55 fold enrichment (6-mer frequency, TF over GST control) in the assay with CRX; 1.3 fold enrichment (6-mer frequency, TF over GST control) in the assay with ETV1; 1.28 fold enrichment (6-mer frequency, TF over GST control) with ERF; 1.23 fold enrichment (6-mer frequency, TF over GST control) in the assay with ETV3L. Also, the binding signal is 1.25 fold enrichment (6-mer frequency, TF over GST control) with ETS2; 1.15 fold enrichment (6-mer frequency, TF over GST control) with SPDEF; 1.22 fold enrichment (6-mer frequency, TF over GST control) in the assay with ETV7; 1.22 fold enrichment (6-mer frequency, TF over GST control) in the assay with ELF5; 1.22 fold enrichment (6-mer frequency, TF over GST control) with ETV3; 1.17 fold enrichment (6-mer frequency, TF over GST control) with ETV6.
